The structures appear in SMILES notation. Measured potencies and affinities stand elsewhere. Calls of active or inactive are those of the source. The rule behind the calls is not given here.

The experiment is described as follows: viability loss in HEK293 cells – cell-based, plate reader, cherry-picked samples, cytotoxicity control, dose response (AID 743446). Particulars: stronger effect = lower value; at 26 µM unless noted.
With `Cc1ccccc1S(=O)(=O)N1[C@H](C#N)[C@H](c2ccc(C#CC3CCCCC3)cc2)[C@H]1CO`, the max activity was 29.2% [at 3 µM] (inactive).

As for `Cc1c(NC(=O)c2cccc(NC(=O)COc3ccccc3C#N)c2)c(=O)n(-c2ccccc2)n1C`, the max activity is -14.7% [at 3 µM] (inactive).

As for `Cc1ccc2nc(NC(=O)CCCC(=O)O)sc2c1`, the max activity is 12.5% (inactive).

With `C[C@H](CO)N1C[C@H](C)[C@H](CN(C)C(=O)Nc2ccccc2)OCCCC[C@H](C)Oc2ccc(NC(=O)NC3CCCCC3)cc2C1=O`, the max activity was 6.41% (inactive).

Regarding `Cc1cc(C(=O)COC(=O)c2ccccc2O)c(C)n1CC1CCCO1` (configuration not stated), the max activity is -7.06% [at 6 µM] (inactive).

As to `CCN(CC)S(=O)(=O)c1cc(C(=O)OCC(=O)Nc2ccc(-c3nc4ccc(C)cc4s3)cc2)ccc1F`, the max activity is -18.3% (inactive).

With `Cc1ccc(C)c(S(=O)(=O)N(C(=O)c2ccncc2)c2ccc(OC(=O)c3ccncc3)cc2)c1`, the max activity is 13.7% (inactive).

With `Fc1ccc(-n2nnc(-c3cnc4ccccc4c3)n2)cc1`, the max activity is 26.8% [at 1.6 µM] (inactive).

On to `O=C(O)c1cccc(COc2ccc(CO)cc2Cl)c1`, for which the max activity is 13.3% [at 6 µM] (inactive).

Consider `Cc1ccc(S(=O)(=O)N2CCCCC2)cc1NC(=O)c1ccc2c(=O)n3c(nc2c1)CCCCC3`, for which the max activity was 45.8% [at 6 µM] (inactive).

As for `Cc1ccc2nc(-c3ccc(NC(=O)COC(=O)c4ccco4)cc3)sc2c1`, the max activity is -11.7% [at 1.6 µM] (inactive).

Consider `CN1CCN(c2ccc(NC(=O)c3sc4ccccc4c3Cl)cc2)CC1`, for which the max activity is 17.1% [at 0.1 µM] (inactive).

For the origin of these results see PubChem BioAssay AID743446 (Broad Institute, 2014).
